Only some compounds are listed: those with a hit (about 3.7% of all), similar ones and a draw of the others.
BH1578 lux ind = inducers of Vibrio cholerae quorum light production without autoinducers; hit rate 0.16% among 350,000; V. cholerae BH1578 lux reporter, luminescence, 6 h; activation, % at 18.7 µM; in the data active = activation mostly above about 9.7%, no sharp cut-off; inconclusive = no clear call, values can overlap the other calls; inactive = mostly below about 3.7%
Anthrax LF prot = anthrax lethal factor protease inhibition | P15917 | multiplex microsphere protease cleavage assay, LF | inhibition, % at 10 µM | hit rate 0.12% among 360,000 | AID 588501
BoNT A protease = blocks Botulinum neurotoxin A light chain protease; hit rate 0.17% among 360,000; inhibition, % at 10 µM; multiplex microsphere protease substrate cleavage, flow cytometry
Autofluor counter = counter-screen for toxin protease inhibitors: compound fluorescence. AID 624483. compound autofluorescence counterscreen, microsphere flow cytometry; stronger effect = higher value. fluorescence intensity (test concentration not listed). hit rate 3.1% among 360,000; in the data active = fluorescence intensity above about 16000; inconclusive = no clear call, values can overlap the other calls
BJeLR viability = kills HRASV12-expressing BJeLR cells; hit rate 0.17% among 300,000; BJeLR (HRASV12) viability, CellTiter-Glo ATP luminescence, 48 h; inhibition, % (no concentration beside the values); AID 1554; in the data active = inhibition above about 50%; inconclusive = no clear call, values can overlap the other calls
BoNT-F LC inh = inhibitors of Botulinum neurotoxin F light chain protease. Multiplex microsphere protease cleavage assay, flow cytometry. inhibition, % at 10 µM. hit rate 0.22% among 360,000. AID 588497; in the data active = inhibition above about 35%, passing the limit was not always enough; inconclusive = no clear call, values can overlap the other calls
Each line names hits and unclear results; the compound was inactive in the other large screens. Cut-off read from the data, not from the text of the source, unless noted: active = inhibition above about 30%; inconclusive = no clear call, values can overlap the other calls; inactive = below that.

O=C1CSc2ccc(C(=O)NCCc3ccc(Cl)cc3Cl)cc2N1	none (no result: BJeLR viability)
Cc1ccc2[nH]c(=O)c(N3CCOCC3)c(-c3ccccc3)c2c1	BoNT A protease inconclusive, Autofluor counter 25661
Cc1ccc(NC(=O)N/C=C/c2ccco2)cc1C	BoNT A protease inconclusive, Autofluor counter 21513
OC(c1ccc(Cl)c(F)c1)c1ncc(-c2cccc(C(F)(F)F)c2)[nH]1 (stereo not drawn)	none (no result: BJeLR viability)
COC(=O)c1ccc2nc(C3CCCCC3)c(Cc3cccc(Cl)c3)n2c1	none (no result: BH1578 lux ind, BJeLR viability)
O=C(NCc1ccc(F)cc1)c1cc(C2CCCCN2S(=O)(=O)c2cccs2)on1 (stereo not drawn)	none (no result: BJeLR viability)
CC(C)NC(=O)c1cccc2c(-c3ccc(F)c(F)c3)coc12	none (no result: BJeLR viability)
O=Nc1ccc(NO)c2ccccc12	none (no result: BJeLR viability)
O=C(CCN1CCOCC1)Nc1c(-c2ccccc2)c2cc(Br)ccc2[nH]c1=O	none
CCOc1cc(NS(=O)(=O)c2ccc(Cl)cc2)c(OCC)cc1NC(=O)CC(C)C	none
Cn1nc(-c2ccccc2)nc1-c1ccccc1	none
CNc1c([N+](=O)[O-])cnn1-c1ccc(Cl)cc1Cl	Autofluor counter 18639
COc1ccc(CN(CCC#N)C(=S)NC(=O)c2ccccc2)cc1	none
CC(=O)Nc1ccccc1OCC(O)CS(=O)(=O)c1ccc(C(F)(F)F)cn1 (stereo not drawn)	none
COC(=O)CSc1nnc(CNC(=O)c2cccc(C)c2)n1-c1ccccc1OC	BoNT A protease inconclusive, Autofluor counter 22455
COc1ccccc1NC(=O)CSc1nnc(CC(=O)Nc2cccc(C(F)(F)F)c2)n1C	Autofluor counter 20559
CCCn1c(SC(C)C(=O)O)nc2ccccc21 (stereo not drawn)	Autofluor counter 21928
Cc1c(NC(=O)C(=O)/C=C(/O)c2ccccc2)c(=O)n(-c2ccccc2)n1C	none
CS(=O)(=O)NCc1ccc(C(=O)NCCOc2ccccc2)cc1	Autofluor counter 17640
COc1ccc(-c2sc3ccc(-c4ccc5c(c4)OCO5)cc3c2-c2ccc(OC)nc2)cc1	none (no result: BJeLR viability)
COCCN(C(=O)COC(=O)c1ccc(-c2ccccc2)cc1)c1c(N)n(Cc2ccccc2)c(=O)[nH]c1=O	none (no result: BJeLR viability)
Cc1nn(-c2ccccc2)c(C)c1/C=N/NC(=O)c1cc(-c2ccc(Br)s2)[nH]n1	Autofluor counter 21752
CC(C)(C)N(Cc1ccccc1)C(=O)COC(=O)CNS(=O)(=O)c1ccc2ccccc2c1	none (no result: BJeLR viability)
CC1CCc2cccc3c2N1c1cc(C#N)c(C#N)cc1O3 (stereo not drawn)	Autofluor counter 23863
Cn1cnc([N+](=O)[O-])c1Sc1ncnc2nc[nH]c12	BJeLR viability 68.9
CSCCC(NC(=O)C1CCC(C)CC1)C(=O)NCCN1CCOCC1 (stereo not drawn)	Autofluor counter 22383
Cc1ccc(C)c(NC(=O)CCC(=O)N/N=C/c2ccc[nH]2)c1	Autofluor counter 21086
O=C(NCCCN1CCOCC1)C1COc2ccccc2O1 (stereo not drawn)	Autofluor counter 16494
CSc1nsc(SC)c1NC(=O)OCC1CCCO1 (stereo not drawn)	Autofluor counter 21471
Cc1c(/C=N/NC(=O)C(C)(C)Oc2ccc(Cl)cc2)cnn1C	none
O=C1NC[C@H](CCCCN2C[C@H](Cc3ccc(O)cc3)N(CCc3ccc(O)cc3)C(=O)C2=O)N(Cc2ccccc2)C1=O	none (no result: BH1578 lux ind, BJeLR viability)
CCOC(=O)C1C(=O)NC(N2CCN(c3ccccc3)CC2)=NC1c1ccccc1 (stereo not drawn)	Autofluor counter 23474
COc1ccccc1Cc1c(-c2cccc(Cl)c2)nc2ccc(Br)cn12	none (no result: BH1578 lux ind, BJeLR viability)
CC1(C(=O)NS(=O)(=O)Cc2cccc(Cl)c2)CCN1C(=O)C/C=C/c1ccccc1 (stereo not drawn)	none (no result: BJeLR viability)
Cc1ccc(C)c(Cn2nnc3c(=O)[nH]c(C(=O)NCc4ccco4)nc32)c1	Autofluor counter 22656
COC(=O)c1cccc(CN2C(=O)C(C)Oc3ccc(C)cc32)c1 (stereo not drawn)	none (no result: BJeLR viability)
CN1OC[C@@H]2CN(Cc3ccccc3)[C@H](c3cccc(-c4ccccc4)c3)C[C@@H]21	none (no result: BJeLR viability)
CCCn1nnnc1NCc1c(Cl)cccc1Cl	none
Fc1ccc2c(c1)[C@H]1OCC[C@H]1[C@@H](c1ccco1)N2	Autofluor counter 23934
O=C(CCCn1c(SCC(=O)c2ccc(O)c(O)c2)nc2ccccc2c1=O)NCC1CCCO1 (stereo not drawn)	Autofluor counter 23404 (no result: BJeLR viability)
COc1cc(/C=N/NC(=O)CSc2cc(C)c(Br)cc2C)ccc1O	none
COc1cccc(-c2nnc(SCC(=O)N(C(C)C)C(C)C)o2)c1	BoNT A protease inconclusive, Autofluor counter 24162
CCn1c2ccccc2nc2cc3c(cc21)c(Cl)c(=O)c1ccccc13	none (no result: BJeLR viability)
O=C(Nc1ccc2c(c1)nc1n2CCSC1)c1ccccc1	Autofluor counter 21018
O=CNCCCc1nc2ccccc2n1Cc1ccccc1	Autofluor counter 16906
CCc1nc2ccc(C(=O)Nc3cccc(OC)c3)cn2c1N(CC)Cc1cccc(Br)c1	none (no result: BJeLR viability)
COc1ccc(/C(O)=C/C(=O)C(=O)Nc2c(C)n(C)n(-c3ccccc3)c2=O)cc1	Autofluor counter 21666
Cn1c(SCCOc2ccccc2Cl)nnc1-c1cccs1	Autofluor counter 22281
O=C(CNC(=O)c1ccc(Br)cc1)NCCc1nc2ccccc2[nH]1	Autofluor counter 19972
O=C(c1ccc([N+](=O)[O-])cc1Cl)N1CCN(Cc2ccccc2)CC1	none (no result: BJeLR viability)
O=S(=O)(CCSc1nc2ccccc2o1)c1nc2ccccc2s1	none
CCn1c(SCC(N)=O)nc2cc(S(=O)(=O)N3CCOCC3)ccc21	none
COc1ccccc1NC(=O)C1CCCCN1S(=O)(=O)c1ccc(F)cc1 (stereo not drawn)	Autofluor counter 16434
Cc1cccnc1C(NC(=O)C1CCN(Cc2cn(C)c3ccccc23)CC1)c1ccc(Cl)cc1 (stereo not drawn)	none (no result: BJeLR viability)
COc1cc(OC)c(C(=O)Nc2cc(S(=O)(=O)N3CCOCC3)ccc2N2CCOCC2)cc1OC	none (no result: BJeLR viability)
CCCCN(C)C(=O)c1ccc(Nc2nc(C(N)COCc3ccccc3)cs2)nc1 (stereo not drawn)	none (no result: BJeLR viability)
CCOC(=O)c1c[nH]c2c(C)cc(C)cc2c1=O	BoNT A protease inconclusive, Autofluor counter 20267
Cc1ccc(C(=O)COC(=O)COc2ccccc2C)cc1	none
O=C(OCCCN1CCCC1)C1(c2ccccc2)CCCC1	BoNT A protease inconclusive, Autofluor counter 24071
COCCN(C(=O)c1csnn1)C(C(=O)NC1CCCCC1)c1sccc1C (stereo not drawn)	Autofluor counter 23376
CC1=C(C)CC(C(=O)NCCc2ccccc2)C(C(=O)O)C1 (stereo not drawn)	Autofluor counter 23755
CCN(CC)C(=O)C1=C(C)N(CCCOC)C(=O)C(CC(=O)NCCCCc2ccccc2)C1 (stereo not drawn)	none (no result: BJeLR viability)
